Columns and labels:
Assay in all cases: relative growth (AUC of 72 h growth curve relative to DMSO control, dAUC) (ratio); higher = more growth (less inhibition), active = hit call of the paper
Settings in all cases: 20 µM;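 active = growth AUC significantly below the DMSO wells by Dunnett test; inactive = the rest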
[1] = system: Prolinoborus 1 (Prolinoborus fasciculus)
Summary of the method: (§1)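 For relative growth (dAUC), the spline-integrated area under the growth curve was divided by the mean of the DMSO controls. Results were averaged over three biological replicates. Each replicate used a 1:100 dilution, into 96-well plates holding each chemical at 20 µM (1% DMSO), of isolates from Icelandic stream sediments and Silwood Park soil or whole sediment communities that had been grown to carrying capacity in Luria–Bertani medium. Plates were shaken briefly before each hourly A600 reading over 72 h.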

[2] = system: Pseudomonas 1 (Pseudomonas baetica)
Summary of the method: as §1

[3] = system: Pseudomonas 2 (Pseudomonas vancouverensis)
Summary of the method: as §1

[4] = system: Pseudomonas 3 (Pseudomonas mandelii)
Summary of the method: as §1

[5] = system: Pseudomonas 4 (Pseudomonas peli)
Summary of the method: as §1

[6] = system: Pseudomonas 5 (Pseudomonas baetica)
Summary of the method: as §1

[7] = system: Pseudomonas 6 (Pseudomonas sp.)
Summary of the method: as §1

[8] = system: Rhizobium 1 (Rhizobium herbae)
Summary of the method: as §1

[9] = system: Serratia 1 (Serratia sp. 2015-2462-01)
Summary of the method: as §1

[10] = system: Sphingomonas 2 (Sphingomonas sp.)
Summary of the method: as §1

Measured: relative growth

C#CCOc1ccc(CCNC(=O)C(OCC#C)c2ccc(Cl)cc2)cc1OC (stereo not given)
inactive: [1] 0.958 | [2] 0.979 | [3] 0.988 | [4] 1.02 | [5] 0.992 | [6] 0.985 | [7] 1.07 | [8] 1.06 | [9] 0.968 | [10] 1.13

CCCC(Cn1cncn1)c1ccc(Cl)cc1Cl (stereo not given)
inactive: [1] 0.988 | [2] 1.01 | [3] 0.994 | [4] 1.02 | [5] 1.07 | [6] 1.01 | [7] 0.993 | [8] 1.04 | [9] 0.994 | [10] 1.03

CCc1nn(C)c(C(=O)NCc2ccc(Oc3ccc(C)cc3)cc2)c1Cl
inactive: [1] 0.978 | [2] 1.08 | [3] 1.02 | [4] 1.01 | [5] 0.987 | [6] 1.01 | [7] 1.05 | [8] 0.941 | [9] 1.07 | [10] 1.04

CO/N=C(/C(=O)OC)c1ccccc1CO/N=C(\C)c1cccc(C(F)(F)F)c1
inactive: [1] 0.953 | [2] 1.13 | [3] 1 | [4] 1.04 | [5] 0.949 | [6] 0.978 | [7] 1.03 | [8] 0.921 | [9] 0.952 | [10] 1.1

COP(=O)(NC(C)=O)SC (stereo not given)
inactive: [1] 1.03 | [2] 1.07 | [3] 1.02 | [4] 1.08 | [5] 1.02 | [6] 1.02 | [7] 1.14 | [8] 0.999 | [9] 0.992 | [10] 0.94

O=C(Nc1ccccc1-c1ccc(Cl)cc1)c1cccnc1Cl
inactive: [1] 0.978 | [2] 0.948 | [3] 0.972 | [4] 1 | [5] 0.986 | [6] 0.998 | [7] 0.959 | [8] 0.665 | [9] 0.971 | [10] 0.958

C#CCN1C(=O)COc2cc(F)c(N3C(=O)C4=C(CCCC4)C3=O)cc21
inactive: [1] 0.972 | [2] 1.1 | [3] 1 | [4] 1.04 | [5] 0.985 | [6] 1.05 | [7] 1.05 | [8] 0.908 | [9] 0.938 | [10] 0.959

Nc1c([N+](=O)[O-])ccc(Oc2ccccc2)c1Cl
inactive: [1] 0.962 | [2] 1.15 | [3] 0.982 | [4] 1.03 | [5] 0.949 | [6] 1.02 | [7] 1.15 | [8] 0.888 | [9] 0.946 | [10] 0.871

COC(=O)c1ccccc1S(=O)(=O)NC(=O)Nc1nc(C)nc(OC)n1
inactive: [1] 1.03 | [2] 0.998 | [3] 1.01 | [4] 0.983 | [5] 1.08 | [6] 0.984 | [7] 0.905 | [8] 1.15 | [9] 1.11 | [10] 1.03

CCC(=O)Nc1ccc(Cl)c(Cl)c1
inactive: [1] 0.951 | [2] 1.04 | [3] 0.975 | [4] 0.984 | [5] 0.928 | [6] 1.01 | [7] 1.02 | [8] 0.817 | [9] 0.906 | [10] 0.927

CCSC(C)CC1CC(=O)C(/C(CC)=N/OC/C=C/Cl)=C(O)C1 (mixture of isomers)
inactive: [1] 0.983 | [2] 1.07 | [3] 0.999 | [4] 1.02 | [5] 1.01 | [6] 1.05 | [7] 1.14 | [8] 0.924 | [9] 0.973 | [10] 1.18

Cc1ccc(/N=C/N(C)/C=N/c2ccc(C)cc2C)c(C)c1
inactive: [1] 0.978 | [2] 1.05 | [3] 0.973 | [4] 1.1 | [5] 0.967 | [6] 1.01 | [7] 1.11 | [8] 1.06 | [9] 0.946 | [10] 1.04

N#Cc1nn(-c2c(Cl)cc(C(F)(F)F)cc2Cl)c(N)c1[S+]([O-])C(F)(F)F (stereo not given)
inactive: [1] 0.897 | [2] 0.913 | [3] 0.948 | [4] 0.94 | [5] 0.987 | [6] 1.01 | [7] 0.962 | [8] 0.971 | [9] 0.96 | [10] 0.983

COP(=O)(OC)OC=C(Cl)Cl
inactive: [1] 0.895 | [2] 1.08 | [3] 0.963 | [4] 1.04 | [5] 0.963 | [6] 1.01 | [7] 0.982 | [8] 1.01 | [9] 0.96 | [10] 0.823

O=C1c2ccccc2C(=O)N1SC(Cl)(Cl)Cl
inactive: [1] 1.04 | [2] 1.05 | [3] 0.992 | [4] 1.01 | [5] 1.01 | [6] 1.06 | [7] 1.16 | [8] 1.01 | [9] 0.947 | [10] 0.999

CCNc1nc(Cl)nc(NC(C)C)n1
inactive: [1] 0.944 | [2] 0.917 | [3] 0.95 | [4] 0.996 | [5] 0.956 | [6] 1.01 | [7] 0.945 | [8] 0.995 | [9] 0.928 | [10] 1.02

CSc1nc(NC(C)C)nc(NC(C)C)n1
inactive: [1] 0.989 | [2] 1.14 | [3] 1.02 | [4] 1.02 | [5] 0.949 | [6] 1.03 | [7] 1.08 | [8] 0.858 | [9] 0.983 | [10] 0.989

CCOCN(C(=O)CCl)c1c(C)cccc1CC
inactive: [2] 1.1 | [3] 0.978 | [4] 1.02 | [5] 0.966 | [6] 0.988 | [7] 1.03 | [8] 0.909 | [9] 0.95 | [10] 1.17
1.2: [1]

CC[C@H](C)C1O[C@]2(C=C[C@@H]1C)C[C@@H]1C[C@@H](C/C=C(\C)[C@@H](O[C@H]3C[C@H](OC)[C@@H](O[C@H]4C[C@H](OC)[C@H](NC)[C@H](C)O4)[C@H](C)O3)[C@@H](C)/C=C/C=C3\CO[C@@H]4[C@H](O)C(C)=C[C@@H](C(=O)O1)[C@]34O)O2 (stereo not given in full)
inactive: [2] 0.957 | [3] 0.971 | [4] 1.08 | [5] 0.98 | [7] 1.19 | [8] 0.8
active: [1] 0.605 | [10] 0.373
1.16: [6] | [9]

CCOCn1c(-c2ccc(Cl)cc2)c(C#N)c(Br)c1C(F)(F)F
inactive: [1] 1.01 | [2] 1.05 | [3] 1 | [4] 1.04 | [5] 1.02 | [6] 0.998 | [7] 1.11 | [8] 1.07 | [9] 1.01 | [10] 0.848

COC(=O)N(C(=O)N1CO[C@@]2(C(=O)OC)Cc3cc(Cl)ccc3C2=N1)c1ccc(OC(F)(F)F)cc1
inactive: [1] 1 | [2] 1.02 | [3] 0.991 | [4] 1.04 | [5] 1.01 | [6] 0.965 | [7] 0.966 | [8] 1 | [9] 0.967 | [10] 0.861

CC(COc1ccc(Oc2ccccc2)cc1)Oc1ccccn1 (stereo not given)
inactive: [1] 1.03 | [2] 1.02 | [3] 1 | [4] 1.01 | [5] 1.05 | [6] 1.01 | [7] 1.08 | [8] 0.97 | [9] 0.987 | [10] 1.14

Cc1cccc2sc3nncn3c12
inactive: [1] 1.01 | [2] 1.18 | [3] 0.997 | [4] 1.03 | [5] 0.947 | [6] 1.04 | [7] 1.1 | [8] 0.846 | [9] 0.947 | [10] 0.944

CCOc1ccc(C(C)(C)COCc2cccc(Oc3ccccc3)c2)cc1
inactive: [1] 0.909 | [2] 1.14 | [3] 0.998 | [4] 1.02 | [5] 0.914 | [6] 0.991 | [7] 1.02 | [8] 0.851 | [9] 0.956 | [10] 0.967

COCC(=O)N(c1c(C)cccc1C)[C@H](C)C(=O)OC
inactive: [1] 0.988 | [2] 0.997 | [3] 0.974 | [4] 1.09 | [5] 1.03 | [6] 1.01 | [7] 1.01 | [8] 1.13 | [9] 0.965 | [10] 1.02

CCCN(CCOc1c(Cl)cc(Cl)cc1Cl)C(=O)n1ccnc1
inactive: [1] 0.93 | [2] 1.07 | [3] 0.984 | [4] 1.02 | [5] 0.964 | [6] 0.997 | [7] 1.03 | [8] 0.949 | [9] 0.985 | [10] 0.993

O=C1C2CC=CCC2C(=O)N1SC(Cl)(Cl)Cl (stereo not given)
active: [1] 0.598 | [2] 0.601 | [5] 0.796 | [8] 0.519 | [9] 0.813 | [10] 0.398
inactive: [3] 0.983 | [4] 0.941 | [6] 0.954 | [7] 0.879

CC1(C)C(C=C(Cl)Cl)C1C(=O)OC(C#N)c1cccc(Oc2ccccc2)c1 (stereo not given)
inactive: [1] 0.983 | [2] 0.942 | [3] 1.06 | [4] 1.06 | [5] 1.04 | [6] 1.02 | [7] 1 | [8] 1.15 | [9] 1.01 | [10] 1.03
